Screening data as filed in PubChem.
Sampled rows, rich in hits. Any-hit rate of the full collection: about 11%.
HEK293 tox – Cytotoxic Profiling in HEK 293 Cell Line of Diverse Libraries Using Quantitative High-Throughput Screening | HEK 293 viability, ATP luminescence (CellTiter-Glo), 48-72 h | Potency, µM (highest dose often 115 µM), for inactives: at the highest dose activity change, negative = cytotoxicity, most hits filed as inhibitors | hit rate 6.6% among 94,000 | AID 1345083, 2018; note: % is set by controls: 0 for no effect and ±100 for the full control effect; nearly all actives have a fitted effect of over 60% in size
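ATP-coupled CellTiter-Glo luminescence served as viability read-out, recorded 10 min after reagent addition at room temperature. HEK 293 cells, 250 cells/well, had been incubated with pintool-transferred compound for 48 or 72 hr at 37 degree Celsius.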
3T3 cytotox – Cytotoxic Profiling in NIH 3T3 Cell Line of Diverse Libraries Using Quantitative High-Throughput Screening. NIH 3T3 viability, CellTiter-Glo ATP luminescence, 48-72 h. Potency, µM (top dose mostly 96.7 µM), for the others: at the highest dose activity change, negative = cytotoxicity, most hits filed as inhibitors. AID 1345082, 2018. hit rate 4.3% among 94,000; note: % is set by controls: 0 for no effect and ±100 for the full control effect; nearly all actives have a fitted effect of over 55% in size
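Cytotoxicity was measured by CellTiter-Glo ATP luminescence after 48 or 72 h compound exposure at 37 °C. Mouse NIH 3T3 fibroblasts were seeded at 400 cells/well and dosed by 23 nL pin transfer.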
FLuc inh – Firefly luciferase inhibition profiling of diverse chemical library using quantitative high-throughput screening; purified P. pyralis luciferase, luminescence, biochemical; hit rate 2.5% among 76,000; Potency, µM (series often up to 115 µM), most hits filed as inhibitors; Luciferin 4-monooxygenase (Photinus pyralis), P08659; note: % is set by controls: 0 for no effect and ±100 for the full control effect; nearly all actives have a fitted effect of over 65% in size
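Biochemical qHTS: compound (6-point titration) added to 10uM D-luciferin plus 10uM ATP in Tris acetate pH 7.5 buffer with Mg, Tween-20 and BSA, then purified enzyme at 10nM; light output imaged.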
hNpr1 antagonist – Natriuretic polypeptide receptor (hNpr1) antagonism - Primary qHTS; Atrial natriuretic peptide receptor 1 (Homo sapiens), P16066; HEK293 hNpr1 GloSensor cGMP, ANP-stimulated luminescence; Potency, µM (doses to about 46.3 µM), without a hit: top-dose activity change, negative = inhibition, actives largely listed as inhibitors; hit rate 1.6% among 76,000; AID 1347048, 2019; calls by dose curve; note: % is set by controls: 0 for no effect and ±100 for the full control effect; nearly all actives have a fitted effect of over 60% in size
Target sequence (P16066 whole entry, looked up): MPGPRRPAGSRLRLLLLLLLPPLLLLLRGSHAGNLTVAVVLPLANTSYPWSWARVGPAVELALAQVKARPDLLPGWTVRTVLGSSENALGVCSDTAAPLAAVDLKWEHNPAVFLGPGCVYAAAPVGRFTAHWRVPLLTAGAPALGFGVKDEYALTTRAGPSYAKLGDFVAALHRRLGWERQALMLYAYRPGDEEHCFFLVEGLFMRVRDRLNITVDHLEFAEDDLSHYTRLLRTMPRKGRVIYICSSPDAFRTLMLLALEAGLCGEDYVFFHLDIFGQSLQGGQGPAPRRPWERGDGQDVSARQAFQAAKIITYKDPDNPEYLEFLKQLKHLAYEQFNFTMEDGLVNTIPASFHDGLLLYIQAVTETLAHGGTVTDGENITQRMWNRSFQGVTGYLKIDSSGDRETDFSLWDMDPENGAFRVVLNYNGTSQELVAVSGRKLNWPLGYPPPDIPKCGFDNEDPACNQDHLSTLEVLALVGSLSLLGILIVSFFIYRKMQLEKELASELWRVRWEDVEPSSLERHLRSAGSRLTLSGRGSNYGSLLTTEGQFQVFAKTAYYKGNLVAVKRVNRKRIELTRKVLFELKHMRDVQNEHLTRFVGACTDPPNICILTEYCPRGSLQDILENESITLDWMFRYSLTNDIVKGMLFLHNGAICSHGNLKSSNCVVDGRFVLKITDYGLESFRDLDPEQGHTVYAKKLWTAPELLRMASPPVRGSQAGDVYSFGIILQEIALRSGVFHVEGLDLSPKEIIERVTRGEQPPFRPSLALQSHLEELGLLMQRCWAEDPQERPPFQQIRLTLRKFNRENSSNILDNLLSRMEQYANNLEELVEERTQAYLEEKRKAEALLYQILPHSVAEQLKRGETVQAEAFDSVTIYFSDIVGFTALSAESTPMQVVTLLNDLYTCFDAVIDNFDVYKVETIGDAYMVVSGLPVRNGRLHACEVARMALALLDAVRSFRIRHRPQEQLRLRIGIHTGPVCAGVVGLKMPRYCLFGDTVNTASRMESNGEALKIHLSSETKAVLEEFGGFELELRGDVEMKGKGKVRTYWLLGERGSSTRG
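HEK293 cells stably expressing human Npr1 and cGMP GloSensor pGS-40F, loaded 2 h with 2% GloSensor reagent, given compound 30 min at room temperature. Luminescence read before and 20 min after 0.1 nM hNppA.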
Npr1 antag conf – Natriuretic polypeptide receptor (hNpr1) antagonism - Confirmation; Potency, µM (highest dose often 57.6 µM), inactives show at the top dose activity change, negative = inhibition, hits mostly inhibitors; shares compounds with hNpr1 antagonist; HEK293 hNpr1 cGMP GloSensor luminescence, ANP-stimulated; hit rate 76% among 1,400; calls by dose curve; note: nearly all actives have a fitted effect of over 70% in size
Npr2 selectivity – Natriuretic polypeptide receptor (hNpr2) antagonism - Subtype selectivity assay | Potency, µM (highest dose often 57.6 µM), for the others: at the top dose activity change, negative = inhibition, hits mostly inhibitors | AID 1347046, 2019 | shares compounds with hNpr1 antagonist | HEK293 hNpr2 GloSensor cGMP luminescence, CNP-stimulated | hit rate 67% among 1,400; calls by dose curve; note: nearly all actives have a fitted effect of over 70% in size
FLuc inh counter – Natriuretic polypeptide receptor (hNpr1) antagonism - Confirmation firefly luciferase (FLuc) inhibition counterscreen; shares compounds with hNpr1 antagonist; purified FLuc enzyme, luminescence, Km substrate; Potency, µM (top dose mostly 57.6 µM), without a hit: top-dose activity change, negative = inhibition, most hits filed as inhibitors; hit rate 0.7% among 1,400; note: 0% is about no effect
GloSensor cGMP – Natriuretic polypeptide receptor (hNpr1) antagonism - Counterscreen GloSensor control cell line. shares compounds with hNpr1 antagonist. hit rate 69% among 1,400. HEK293 GloSensor cGMP, SNP-stimulated, luminescence. AID 1347051, 2019. Potency, µM (doses to about 57.6 µM), inactives show at the top dose activity change, negative = inhibition, actives largely listed as inhibitors; calls by dose curve; note: % is set by controls: 0 for no effect and ±100 for the full control effect; nearly all actives have a fitted effect of over 70% in size
* = called active by the depositor; i = inactive; ? = inconclusive; · = no result shown; [ ] = remark or other dose. Unless noted, calls come from the whole dose curve; as a rule, active = well fitted curve in the direction sought with a large enough effect; inconclusive = small, poorly fitted or top-dose-only effect, or another doubt; inactive = no such curve, though single readings can be large; an effect the other way counts as inactive or inconclusive. Potency is the fitted concentration of half-maximal effect.

SMILES	HEK293 tox	3T3 cytotox	FLuc inh	hNpr1 antagonist	Npr1 antag conf	Npr2 selectivity	FLuc inh counter	GloSensor cGMP
O=C(c1ccccn1)N1CC(Oc2ccc(F)cc2F)C1	-19%	-24%	·	·	·	·	·	·
CC1=C[C@@H](CN2CCN(c3ncccn3)CC2)[C@H](C(C)C)C[C@H]1Cc1nnc(-c2ccccc2F)o1	32µM*	40µM*	i	-21%	?	?	-2%	27µM*
COC[C@@H]1CN(Cc2ccc(OC)c(OC)c2)C[C@H]1c1ccncc1	?	-29%	i	0%	·	·	·	·
COc1ccc(C2Cn3nnc(-c4nc(C(C)(C)C)no4)c3CO2)cc1 (centres undefined)	?	?	i	?	22µM*	?	0%	-18%
Cc1nccc(N2CCC(Oc3cnc4c(ccn4CCN[S+](C)(=O)[O-])c3)CC2)n1	?	?	i	28µM*	31µM*	35µM*	-2%[86.2 µM]	25µM*
CC(C)CN[C@H]1CO[C@H]2[C@@H]1OC[C@@H]2Nc1nccc(-c2cccs2)n1	?	?	i	25µM*	40µM*	?	4%[86.2 µM]	31µM*
Fc1cccc(CN2CCC(Oc3ccc(-c4noc(C5CC5)n4)cc3)C2)c1 (centres undefined)	?	?	i	20µM*	27µM*	?	0%	?
CCOc1ccccc1N1CCN(C(=O)CCn2ccn3nc4c(c3c2=O)CCCC4)CC1	-17%	-20%	i	?	?	?	1%	-2%
O=C(c1csc(N2CCN(c3ccccc3)CC2)n1)N1CCCCCC1	?	?	i	10µM*	22µM*	22µM*	-11%	19µM*
O=C(Nc1cccc(Br)c1)C1CCN(c2cc(C(F)(F)F)ncn2)CC1	45µM*	?	i	11µM*	22µM*	22µM*	-1%	24µM*
COCCn1cnc2ccc(-c3ccc(F)c(Cl)c3)nc2c1=O	-28%[172 µM]	?	i	-2%[70.6 µM]	·	·	·	·
O=C(c1ccccc1C(F)(F)F)N1CCOc2ccc(CN3CCOCC3)cc2C1	8%	i	i	1%	·	·	·	·
Cc1nn2c(c1-c1ccccc1Oc1ccccc1)N(Cc1ccccc1O)CCC2	10µM*	11µM*	i	7.9µM*	3.1µM*	13µM*	-2%[86.2 µM]	2.2µM*
COc1ccc(-c2nccn3cc(C(=O)NCc4cccnc4)nc23)cc1	-29%	?	i	11µM*	24µM*	19µM*	1%	4%
COc1ccc(OCC2(C)COc3ccc(C(=O)Nc4ccc(OC)nc4)cc3N2)cc1 (centres undefined)	56µM*	?	i	35µM*	35µM*	40µM*	-12%[86.2 µM]	35µM*
CCCNC(=O)CCC1CCN(c2cc(NCCC)ncn2)CC1	1%	-11%	?	-3%	·	·	·	·
Cc1nn(-c2ccccc2)c2c1C(C(C)C)N(C1CCN([S+](C)(=O)[O-])C1)C2=O (centres undefined)	-21%	?	·	·	·	·	·	·
Clc1ccc(C2Cn3nnc(-c4noc(Cc5ccccc5Cl)n4)c3CO2)cc1 (centres undefined)	?	-27%	i	0%	·	·	·	·
COc1ccc(-c2ccc3nnc(CNC(=O)c4ccccc4Cl)n3n2)cc1	-5%	-30%	i	2%	·	·	·	·
Cc1cccc(OCCc2noc(C3CN(C(=O)NCC4CCCO4)C3)n2)c1 (centres undefined)	-17%	-25%	i	-2%	·	·	·	·
Cc1ccc(Nc2ccnc(N3CCCC3C(=O)NCCc3ccccc3)n2)cc1 (centres undefined)	?	-38%	·	·	·	·	·	·
O=C(Nc1cc(-c2ccccn2)nn1-c1ccccc1)c1ccc(Cl)nc1	-18%	?	·	·	·	·	·	·
COc1ccc(C(=O)N[C@H]2[C@H](O)[C@H](O)C[C@@H]2c2ccc(C(F)(F)F)cc2)cc1	-15%[172 µM]	-8%[138 µM]	i	-27%[70.6 µM]	·	·	·	·
O=c1c2c(n(Cc3cccnc3)n1CCc1ccccc1)CN(Cc1cccc(O)c1)CC2	-6%	?	i	-1%	·	·	·	·
COc1ccc(C(=O)NC2CCCN(c3cc(-c4ccc(F)cc4)[nH]n3)C2)cc1F (centres undefined)	?	?	?	-14%	·	·	·	·
SMILES	HEK293 tox	3T3 cytotox	FLuc inh	hNpr1 antagonist	Npr1 antag conf	Npr2 selectivity	FLuc inh counter	GloSensor cGMP
Cc1nc(N2CCC(C(=O)NCc3cccc(Cl)c3)CC2)cc(C(F)(F)F)n1	?	?	i	10µM*	19µM*	19µM*	7%	17µM*
O=C(Nc1cc(F)cc(C(F)(F)F)c1)N1CCCOC(Cn2cccn2)C1 (centres undefined)	?	?	i	13µM*	22µM*	22µM*	3%	19µM*
COc1ccc(-c2ccnc(N[C@H]3CO[C@H]4[C@@H]3OC[C@@H]4NC(=O)NCc3ccccc3)n2)cc1	?	?	i	-3%	·	·	·	·
COc1ccc2[nH]c(C[C@@H]3C[C@@H](C(C)C)[C@H](CNC4CCN(C(C)=O)CC4)C=C3C)nc2n1	?	?	i	-3%	·	·	·	·
O=[S+]([O-])(c1ccc(Br)cc1)c1nnn2c1nc(N1CCCCC1)c1ccccc12	-6%	-13%	·	·	·	·	·	·
Cn1nc(C2CCN(S(=O)(=O)c3ccc4c(c3)CCCC4)CC2)n(C2CCCC2)c1=O	?	?	i	11µM*	19µM*	19µM*	1%	14µM*
O=C(c1csc(N2CCN(c3ccccc3)CC2)n1)N1CCN(c2ccccn2)CC1	-40%	3%	i	13µM*	27µM*	24µM*	0%	24µM*
Cc1cc(C)nc(CNC(=O)c2ccc3nc(-c4ccc(F)cc4)cn3c2)n1	1%	5%	i	-1%	·	·	·	·
CCNC(=O)C1CCc2ncc(-c3ccsc3)n2C1 (centres undefined)	2%	-4%	i	0%	·	·	·	·
O=C(Nc1ccc(F)cc1)c1ccc2cc[nH]c2n1	?	?	·	·	25µM*	31µM*	0.89µM*	25µM*
